For this test, the system named is HepG2. As to the kind of experiment: GSK_TCMDC: Percent inhibition of human HepG2 cell line. Test compounds present at 10uM. The class given is functional.
Usually Inhibition stands for how much of the control response was suppressed. In the case of `O=C(c1ccco1)c1cn(CCOc2ccccc2)c2ccccc12`, the Inhibition was determined as 5%.

For `COc1cc(/C=C/C(=O)NC2CCC(N3CCC(c4ccccc4C)CC3)CC2)cc(OC)c1` (stereo not given), the Inhibition was determined as 51%.

As for `COc1ccc2nc(C)cc(N/N=C/c3cccc([N+](=O)[O-])c3)c2c1`, the Inhibition is recorded as 6%. Consider `CCOCCCn1c(=N)c(C(=O)NC(C)c2ccccc2)cc2c(=O)n3cccc(C)c3nc21` (stereo not given), for which the Inhibition is 24%.

`CCC(Cc1ccccc1)c1cc(O)c(Cc2ccc(-c3ccccc3)cc2)c(=O)o1` (stereo not given): the Inhibition turned out to be 3%.

`COc1ccc(NC(=O)[C@H](CC(C)C)Nc2cc(C)nc(NCc3cccc(C)c3)n2)cc1.O=C(O)C(F)(F)F` had an Inhibition of 24%. As to `N=C(N)NC(=O)Nc1ccc(Cl)c(Cl)c1`, the Inhibition was 29%. The compound `N=C(N)Nc1ccc(C(=O)O)c(O)c1` registered an Inhibition of 0%.

The compound `O=C(O)C(F)(F)F.O=C1OC(c2ccccc2)(c2ccccn2)CN1C1CCN(Cc2cccn2-c2ccc(Cl)cc2)CC1` (stereo not given) registered an Inhibition of 21%. On to `COc1ccc(-c2csc3ncnc(Cl)c23)cc1OC`, for which the Inhibition was 0%. `O=C(Nc1cccc(CN2CCN(C(=O)c3cccc(Cl)c3)CC2)c1)c1ccco1.O=C(O)C(F)(F)F` registered an Inhibition of 7%. With `COc1cc(CN2CCC(C(=O)Nc3ccc(-c4cccc(C)c4)cc3)CC2)ccc1O`, the Inhibition turned out to be 25%. For the compound `CC(=O)N1N=C(c2ccc(Cl)cc2)Sc2c1nc(-c1ccccc1)n2C(C)=O`, the Inhibition is given as 0%. As for `C[C@H](NC(=O)[C@H](CCCCNC(=O)OC(C)(C)C)NC(=O)OC(C)(C)c1ccc(-c2ccccc2)cc1)C(=O)OCc1ccccc1`, the figure is 4%; as for `N=C(N)NC(=O)Nc1cc(Cl)c(Br)c(Cl)c1`, 6%. Regarding `CC(C)(C)c1cc([N+](=O)[O-])cc(C(=O)Nc2ccccc2C(F)(F)F)c1O`, the Inhibition came out at 74%.

For `COc1ccc2nccc([C@@H](O)CN3CCC(NC(=O)/C=C/c4cc([N+](=O)[O-])ccc4OC)CC3)c2c1`, the Inhibition is 12%. `Cc1cc(=NN=CC=Cc2ccccc2)c2ccc(F)cc2[nH]1` returned an Inhibition of 14%. On to `CCCCCC(C)N/C(=N/c1ccccc1Br)Nc1ccc(C#N)cc1O` (stereo not given), for which the Inhibition amounted to 2%. Compound `Cc1cnc(C(=O)Nc2cccc(-c3ccc(-c4nc5cc(C(F)(F)F)ccc5[nH]4)s3)c2)cn1` had an Inhibition of 35%.

On to `Cl.O=S(=O)(Nc1cc2c(cc1O)CCNCC2)c1ccc(-c2ccc(Cl)cc2)cc1`, for which the Inhibition is 10%. As for `Nc1ccc2nc(C=Cc3ccccc3)[nH]c2c1`, the figure is 7%; as for `COc1ccc(Nc2nc(N)c3cc(OC)c(OC)cc3n2)cc1OC.Cl`, 0%; as for `CCCC(=O)Nc1ccc(OCCCN(Cc2cccc(C(F)(F)F)c2)c2ccc(C#N)c(C(F)(F)F)c2)cc1`, 0%.

Compound `Clc1ccc2c(NN=Cc3ccccc3)ccnc2c1` displayed an Inhibition of 0%. In the case of `COc1ccc(CN2CCC(CNC(C)c3cccc4ccccc34)CC2)cc1.O=C(O)C(F)(F)F` (stereo not given), the Inhibition is 58%. In the case of `O=C(O)C(F)(F)F.c1ccc(C(c2ccccc2)N2CCC(NCc3ccc(OCCCN4CCCCC4)cc3)CC2)cc1` it was 74%; in that of `CC(C)N1CCC(N(Cc2ccc(-c3ccc(C(F)(F)F)cc3)cc2)C(=O)Cn2c(CCc3cccc(F)c3F)nc(=O)c3cccnc32)CC1.O=C(O)C(O)C(O)C(=O)O`, 100%; in that of `Cc1cc(N[C@@H](Cc2ccccc2)C(=O)NC2CCCC2)nc(NCc2ccccc2C)n1.O=C(O)C(F)(F)F`, 2%. In the case of `Cc1cc(NC(=O)c2ccc(-c3ccccc3)cc2)no1` it was 5%; in that of `COc1ccc(NC(=O)Nc2cc(C)nc3ccccc23)cc1Cl`, 4%; in that of `O=[N+]([O-])c1ccc(Nc2nc(N/N=C/c3ccc(-c4ccc([N+](=O)[O-])cc4)o3)nc(Nc3ccccc3)n2)cc1`, 0%. In the case of `CN(C)c1ccc(CN2CCCCC(NC(=O)c3cc(-c4ccccc4Cl)cs3)C2)cc1.O=C(O)C(F)(F)F` (stereo not given) it was 10%; in that of `COc1ccc(NC(=O)[C@H](Cc2ccccc2)Nc2cc(C)nc(NCCc3ccc(F)cc3)n2)cc1.O=C(O)C(F)(F)F`, 17%.

As for `NS(=O)(=O)c1cccc(-c2ccc3ncc(N4CCOCC4)nc3c2)c1`, the Inhibition is given as 17%. In the case of `Cc1cccc2nc(-c3ccc(-c4ccc(CN5CCN(CCO)CC5)cc4)s3)[nH]c12.O=C(O)C(F)(F)F` it was 34%; in that of `Cl.Ic1cc(Nc2ncnc3ccsc23)ccc1OCc1ccccc1`, 22%; in that of `CC(C)(CNCc1ccc(F)c(F)c1)c1nc(-c2ccc(Cl)c(O)c2)c(-c2ccncc2)[nH]1.Cl`, 74%. The compound `CCCCCCCCc1nc(C)c(Br)c(O)c1Br` displayed an Inhibition of 2%.

Take `O=c1cc(NCCCNCc2ccc3c(c2)OC(F)(F)O3)[nH]c2ccccc12`: the Inhibition amounted to 0%.

The values above are taken from ChEMBL document CHEMBL1157539, “Thousands of chemical starting points for antimalarial lead identification” (Nature, 2010).
